Active and inactive are the calls of the source. Rule for the calls: active = hit-call score of the fitted dose curve at least 0.9, where 1 is the maximum; inactive = score below 0.9.
Legend:
[1] = ATG_E_Box_CIS: Attagene CIS-FACTORIAL HepG2 Assay for human Enhancer Box (E-box) (AID 2282936); settings: HepG2 E-box cis-reporter transcription, actives raise or lower the signal
Method in brief: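 Transiently transfected HepG2, endogenous TF-driven reporters, 24 h dosing. Readout: RT-PCR plus capillary electrophoresis of fluorescent reporter fragments. Gain or loss of signal fitted bidirectionally against DMSO baseline.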

[2] = ATG_M_61_CIS: Attagene CIS-FACTORIAL HepG2 Assay for M61 Transcription Factor (Internal Marker) (AID 2282937); settings: HepG2 Attagene CIS-FACTORIAL M61 internal marker reporter; actives raise or lower the signal
Method in brief: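 Human liver HepG2, transient MRTU transfection (cis promoter elements), 24 h compound. Total RNA → oligo(dT) RT → PCR → FAM label → HpaI → CE. Internal background marker; bidirectional fitting, DMSO = baseline.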

[3] = ATG_EGR_CIS: Attagene CIS-FACTORIAL HepG2 Assay for human Early Growth Response 1 (EGR1) (AID 2282938); settings: HepG2 Attagene CIS-FACTORIAL EGR reporter mRNA; actives raise or lower the signal
Method in brief: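 Transient transfection of human HepG2 with multiple cis-regulated reporter units, chemical exposure 24 h, total RNA isolated. Reverse transcription, PCR, fluorescent labelling and capillary electrophoresis quantify reporter transcripts; activity fitted bidirectionally against DMSO.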

[4] = ATG_M_19_CIS: Attagene CIS-FACTORIAL HepG2 Assay for M19 Transcription Factor (Internal Marker) (AID 2282939); settings: HepG2 Attagene CIS-FACTORIAL M19 internal marker reporter; actives raise or lower the signal
Method in brief: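 HepG2 cells transiently transfected with cis-regulated multiple reporter transcription units were dosed for 24 h; reporter mRNA was quantified by RT-PCR, 6-FAM primer-extension labelling, HpaI digestion and capillary electrophoresis, with bidirectional fitting against DMSO baseline.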

[5] = ATG_Ets_CIS: Attagene CIS-FACTORIAL HepG2 Assay for human Erythroblast Transformation Specific (ETS) (AID 2282941); settings: HepG2 ETS cis-reporter transcription, actives raise or lower the signal
Method in brief: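 Cis-regulated reporter mRNA induction in HepG2 (transient transfection), 24 h exposure, RT-PCR plus capillary electrophoresis detection; DMSO serves as negative control and baseline.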

[6] = biological target: Hepatocyte nuclear factor 3-beta (Homo sapiens) (UniProt Q9Y261); test: ATG_FoxA2_CIS: Attagene CIS-FACTORIAL HepG2 Assay for human Forkhead box A2 (FOXA2) (AID 2282942); settings: HepG2 cis-reporter transcription factor activity, 24 h; actives raise or lower the signal
Method in brief: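 Transient MRTU transfection of HepG2 liver cells; 24 h treatment; total RNA → oligo(dT) RT → PCR → FAM primer extension → HpaI cut → CE. Bidirectional fit vs DMSO.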

[7] = ATG_FoxO_CIS: Attagene CIS-FACTORIAL HepG2 Assay for human Forkhead box O (FoxO) (AID 2282943); settings: HepG2 Attagene cis-reporter, FoxO element, mRNA; actives raise or lower the signal
Method in brief: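 Read-out: fluorescence of 6-FAM-labelled reporter cDNA fragments resolved by capillary electrophoresis. Transiently transfected HepG2 cells were dosed for 24 h; activity fitted in both directions relative to DMSO controls.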

[8] = ATG_GATA_CIS: Attagene CIS-FACTORIAL HepG2 Assay for human GATA Binding Protein (AID 2282944); settings: HepG2 GATA cis-element reporter, Attagene multiplex mRNA; actives raise or lower the signal
Method in brief: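 HepG2 cells transiently transfected with multiplexed cis-element reporter units reflecting endogenous transcription factor activity; reporter mRNA measured after 24 h dosing by RT-PCR, 6-FAM labeling, HpaI digestion and capillary electrophoresis. Bidirectional fitting versus DMSO baseline.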

[9] = ATG_GLI_CIS: Attagene CIS-FACTORIAL HepG2 Assay for human Zinc Finger Protein GLI1 (AID 2282945); settings: HepG2, Attagene cis-factorial reporter mRNA, GLI element; actives raise or lower the signal
Method in brief: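 Transiently transfected HepG2 cells report endogenous transcription factor activity via cis-element-driven reporter units. After 24 h compound exposure, reporter mRNA was measured by RT-PCR with capillary electrophoresis; bidirectional fitting against DMSO baseline.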

[10] = ATG_GRE_CIS: Attagene CIS-FACTORIAL HepG2 Assay for human Glucocorticoid Response Elements (GRE) (AID 2282947); settings: HepG2 GRE cis-reporter, Attagene multiplex mRNA; actives raise or lower the signal
Method in brief: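 Read-out: fluorescent reporter-transcript fragments separated by capillary electrophoresis after RT-PCR. Transiently transfected HepG2 cells carrying cis-element-driven reporter units were dosed for 24 h; gain or loss of signal fitted against DMSO control.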

[11] = ATG_ISRE_CIS: Attagene CIS-FACTORIAL HepG2 Assay for human Interferon Regulatory Factor 1 (IRF1) binding to an Interferon-Stimulated Response Element (ISRE) (AID 2282948); settings: HepG2 ISRE cis-reporter (Attagene), mRNA transcription readout; actives raise or lower the signal
Method in brief: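 Multiplexed mRNA reporter readout in human liver HepG2 cells: cis-element-driven reporters transfected, compound added for 24 h, transcripts amplified, fluorescently labelled and sized by capillary electrophoresis; curve fitting bidirectional against DMSO.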

[12] = ATG_M_32_CIS: Attagene CIS-FACTORIAL HepG2 Assay for M32 Transcription Factor (Internal Marker) (AID 2282949); settings: HepG2 Attagene cis-factorial M32 reporter, mRNA; actives raise or lower the signal;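 note: background control marker of the multiplexed CIS panel rather than a real target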
Method in brief: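 Transient MRTU transfection of HepG2; 24 h compound treatment; TriZol RNA, oligo(dT) RT, reporter PCR, 6-FAM primer extension, HpaI cut, CE. Gain/loss of signal vs DMSO.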

[13] = ATG_M_06_CIS: Attagene CIS-FACTORIAL HepG2 Assay for M06 Transcription Factor (Internal Marker) (AID 2282950); settings: HepG2 Attagene CIS-FACTORIAL M06 internal marker reporter; actives raise or lower the signal
Method in brief: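 HepG2 cells transiently transfected with cis-regulated multiple reporter transcription units were exposed to chemical for 24 h; reporter mRNA was quantified by RT-PCR, 6-FAM primer labelling, HpaI digestion and capillary electrophoresis, fitted bidirectionally against DMSO.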

[14] = biological target: Hypoxia-inducible factor 1-alpha (Homo sapiens) (UniProt Q16665); test: ATG_HIF1a_CIS: Attagene CIS-FACTORIAL HepG2 Assay for human Hypoxia Inducible Factor 1 (HIF1A) (AID 2282951); settings: HepG2 Attagene cis-factorial HIF1a reporter transcription; actives raise or lower the signal
Method in brief: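 Transient MRTU transfection of human HepG2 liver cells, 24 h compound treatment, then total RNA isolation, oligo(dT) reverse transcription, PCR amplification, fluorescent labelling and capillary electrophoresis of reporter fragments. Gain or loss relative to DMSO.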

[15] = biological target: Hepatocyte nuclear factor 6 (Homo sapiens) (UniProt Q9UBC0); test: ATG_HNF6_CIS: Attagene CIS-FACTORIAL HepG2 Assay for human Hepatocyte Nuclear Factor 6 (HNF6) (AID 2282952); settings: HepG2 Attagene cis-factorial HNF6 reporter transcription; actives raise or lower the signal
Method in brief: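 Twenty-four-hour chemical treatment of reporter-transfected HepG2 cells precedes RNA isolation, DNase-treated reverse transcription and PCR of reporter sequences. Labelled fragments are sized by capillary electrophoresis and fitted bidirectionally versus DMSO.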

[16] = ATG_MRE_CIS: Attagene CIS-FACTORIAL HepG2 Assay for human Metal Responsive Element (MRE) (AID 2282954); settings: HepG2 MRE cis-reporter transcription, Attagene multiplex; actives raise or lower the signal
Method in brief: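 RT-PCR/capillary electrophoresis readout of reporter mRNA, 24 h post-dosing, in HepG2 cells transfected with multiplexed cis-regulated reporter constructs. Gain or loss of signal fitted bidirectionally against DMSO baseline.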

[17] = ATG_PBREM_CIS: Attagene CIS-FACTORIAL HepG2 Assay for human Phenobarbital-responsive Enhancer Module (PBREM) (AID 2282955); settings: HepG2 PBREM cis-reporter, Attagene multiplexed transcription; actives raise or lower the signal
Method in brief: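 Endogenous transcription factors in human liver HepG2 cells drive a PBREM cis-element reporter, whose transcript level after 24 h treatment is quantified by RT-PCR with capillary electrophoresis; activity fitted in both directions against DMSO.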

[18] = biological target: Paired box protein Pax-6 (Homo sapiens) (UniProt P26367); test: ATG_Pax6_CIS: Attagene CIS-FACTORIAL HepG2 Assay for human Paired Box 6 (PAX6) (AID 2282956); settings: HepG2 CIS-FACTORIAL PAX6 reporter transcription, RNA readout; actives raise or lower the signal
Method in brief: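 Fluorescent RT-PCR products separated by capillary electrophoresis report PAX6-linked promoter mRNA in HepG2 cells 24 h post-dose. Curves fitted bidirectionally, DMSO as negative control.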

[19] = biological target: Heat shock factor protein 1 (Homo sapiens) (UniProt Q00613); test: ATG_HSE_CIS: Attagene CIS-FACTORIAL HepG2 Assay for human Heat Shock Transcription Factor 1 (HSE) (AID 2282953); settings: HepG2 HSE cis-reporter, Attagene RNA transcription; actives raise or lower the signal
Method in brief: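 HepG2 cells transiently transfected with multiple reporter transcription units under cis-regulatory promoter control, measuring endogenous transcription factor activity. After 24 h chemical exposure, reporter mRNA quantified by RT-PCR, fluorescent labelling, HpaI digestion and capillary electrophoresis; bidirectional fit versus DMSO.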

[20] = ATG_ERE_CIS: Attagene CIS-FACTORIAL HepG2 Assay for Estrogen Response Element (ERE) (AID 2282940); settings: HepG2 ERE cis-reporter, Attagene RNA transcript; actives raise or lower the signal
Method in brief: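 HepG2 cells transiently transfected with cis-promoter-driven multiplexed reporter transcription units report endogenous TF activity. After 24 h compound exposure, reporter mRNA is quantified by RT-PCR with capillary electrophoresis fluorescence; bidirectional fitting versus DMSO baseline.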

Measured: AC50

Sequence of Paired box protein Pax-6 (Homo sapiens) (P26367 whole entry, looked up): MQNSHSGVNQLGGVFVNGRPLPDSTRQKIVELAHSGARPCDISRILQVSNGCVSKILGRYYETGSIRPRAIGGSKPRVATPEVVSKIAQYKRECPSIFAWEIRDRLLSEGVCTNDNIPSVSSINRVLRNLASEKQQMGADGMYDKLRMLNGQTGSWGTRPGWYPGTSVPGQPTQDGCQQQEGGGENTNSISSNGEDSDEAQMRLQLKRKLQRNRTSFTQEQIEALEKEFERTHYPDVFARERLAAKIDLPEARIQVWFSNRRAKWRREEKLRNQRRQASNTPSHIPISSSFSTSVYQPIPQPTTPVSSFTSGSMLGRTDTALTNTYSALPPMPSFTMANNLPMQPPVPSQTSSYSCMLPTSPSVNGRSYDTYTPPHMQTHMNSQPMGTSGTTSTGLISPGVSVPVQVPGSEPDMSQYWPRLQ
Sequence of Heat shock factor protein 1 (Homo sapiens) (Q00613 whole entry, looked up): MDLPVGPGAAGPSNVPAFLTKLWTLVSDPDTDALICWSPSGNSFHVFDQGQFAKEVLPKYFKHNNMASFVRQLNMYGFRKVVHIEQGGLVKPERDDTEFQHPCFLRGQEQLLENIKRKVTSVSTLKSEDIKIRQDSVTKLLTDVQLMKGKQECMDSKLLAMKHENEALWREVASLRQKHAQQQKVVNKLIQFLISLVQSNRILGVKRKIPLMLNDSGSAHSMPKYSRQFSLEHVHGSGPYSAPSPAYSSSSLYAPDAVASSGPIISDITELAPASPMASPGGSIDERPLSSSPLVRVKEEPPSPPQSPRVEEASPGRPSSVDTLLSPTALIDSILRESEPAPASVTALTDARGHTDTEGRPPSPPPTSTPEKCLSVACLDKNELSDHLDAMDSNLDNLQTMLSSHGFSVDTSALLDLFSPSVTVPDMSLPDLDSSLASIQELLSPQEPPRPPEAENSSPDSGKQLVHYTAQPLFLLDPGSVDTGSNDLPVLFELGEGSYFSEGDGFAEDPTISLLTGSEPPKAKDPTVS
Sequence of Hypoxia-inducible factor 1-alpha (Homo sapiens) (Q16665 whole entry, looked up, the tested form may be a part): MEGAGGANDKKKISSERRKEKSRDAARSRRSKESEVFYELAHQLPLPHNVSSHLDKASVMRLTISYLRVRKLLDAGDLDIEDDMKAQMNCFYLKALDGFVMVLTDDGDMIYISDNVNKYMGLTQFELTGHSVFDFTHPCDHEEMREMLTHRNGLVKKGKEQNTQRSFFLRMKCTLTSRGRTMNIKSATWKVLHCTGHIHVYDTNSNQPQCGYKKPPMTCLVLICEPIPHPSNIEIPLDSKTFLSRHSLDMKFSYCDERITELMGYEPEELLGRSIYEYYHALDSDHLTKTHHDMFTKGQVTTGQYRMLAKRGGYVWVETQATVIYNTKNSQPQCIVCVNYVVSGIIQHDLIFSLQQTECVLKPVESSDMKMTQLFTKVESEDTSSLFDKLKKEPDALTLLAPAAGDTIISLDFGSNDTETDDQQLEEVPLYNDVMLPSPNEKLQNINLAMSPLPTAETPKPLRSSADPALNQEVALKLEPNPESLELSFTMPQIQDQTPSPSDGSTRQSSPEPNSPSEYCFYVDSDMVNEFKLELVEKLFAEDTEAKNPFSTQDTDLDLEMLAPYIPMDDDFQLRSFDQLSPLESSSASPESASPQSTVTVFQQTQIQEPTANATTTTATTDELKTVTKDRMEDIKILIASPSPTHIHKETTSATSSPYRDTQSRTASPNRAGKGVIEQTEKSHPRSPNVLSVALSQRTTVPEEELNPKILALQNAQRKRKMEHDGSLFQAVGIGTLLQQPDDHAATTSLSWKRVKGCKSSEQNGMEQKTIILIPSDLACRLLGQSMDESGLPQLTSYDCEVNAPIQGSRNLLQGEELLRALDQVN
Sequence of Hepatocyte nuclear factor 6 (Homo sapiens) (Q9UBC0 whole entry, looked up, the tested form may be a part): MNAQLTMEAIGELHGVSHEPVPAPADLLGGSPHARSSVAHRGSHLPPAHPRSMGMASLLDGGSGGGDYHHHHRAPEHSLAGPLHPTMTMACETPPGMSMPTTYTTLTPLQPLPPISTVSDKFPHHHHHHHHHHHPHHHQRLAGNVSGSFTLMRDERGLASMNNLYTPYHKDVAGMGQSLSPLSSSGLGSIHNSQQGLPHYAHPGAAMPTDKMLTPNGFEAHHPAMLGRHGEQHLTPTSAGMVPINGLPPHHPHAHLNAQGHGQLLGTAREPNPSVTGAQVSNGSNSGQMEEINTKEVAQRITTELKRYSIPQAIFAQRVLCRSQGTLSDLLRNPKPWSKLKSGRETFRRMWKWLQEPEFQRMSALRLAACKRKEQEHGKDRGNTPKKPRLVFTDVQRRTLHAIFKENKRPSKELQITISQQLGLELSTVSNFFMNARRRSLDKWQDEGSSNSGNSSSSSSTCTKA
Sequence of Hepatocyte nuclear factor 3-beta (Homo sapiens) (Q9Y261 whole entry, looked up): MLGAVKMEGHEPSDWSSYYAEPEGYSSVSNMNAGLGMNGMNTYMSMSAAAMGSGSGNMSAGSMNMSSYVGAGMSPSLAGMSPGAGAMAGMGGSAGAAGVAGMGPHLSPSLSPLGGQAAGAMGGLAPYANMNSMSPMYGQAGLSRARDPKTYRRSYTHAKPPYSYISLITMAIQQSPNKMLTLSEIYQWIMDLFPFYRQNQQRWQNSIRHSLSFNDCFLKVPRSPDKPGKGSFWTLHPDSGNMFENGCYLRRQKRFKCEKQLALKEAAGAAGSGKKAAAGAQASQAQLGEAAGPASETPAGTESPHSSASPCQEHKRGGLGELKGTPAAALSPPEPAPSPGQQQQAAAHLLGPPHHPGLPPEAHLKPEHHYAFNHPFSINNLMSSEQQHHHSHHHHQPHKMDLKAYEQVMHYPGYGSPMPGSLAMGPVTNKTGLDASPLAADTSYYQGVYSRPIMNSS

Fc1ccccc1[C@@H](F)COC1CCC(Nc2ncnc3[nH]ncc23)CC1 (stereo partly specified)
active: [1] 177 µM | [3] 5.72 µM | [11] 100 µM | [14] 2.96 µM | [16] 103 µM | [17] 26.2 µM
not listed: [19] | [20]
inactive: all other assays above

CCCCCCc1ccc(O)cc1O
active: [3] 52.7 µM | [11] 55.7 µM | [14] 50.7 µM | [16] 54.1 µM | [18] 51.1 µM
not listed: [12] | [20]
inactive: all other assays above

CC(C)=CCCC(C)CCO (stereo unspecified)
active: [20] 65.7 µM | [14] 178 µM
not listed: [10] | [12] | [17] | [19]
inactive: all other assays above

CC(=O)c1ccc2c(c1)[C@H](NC(=O)c1ccc(F)cc1)[C@@H](O)C(C)(C)O2
not listed: [12] | [20]
inactive: all other assays above

CCOC(=O)c1ccc(C2CCC(NC[C@H](O)COc3ccc(O)c(NS(C)(=O)=O)c3)CC2)cc1 (stereo partly specified)
active: [3] 56.8 µM | [7] 53.5 µM | [8] 48.8 µM | [9] 59.6 µM | [10] 53.8 µM | [11] 51.5 µM | [14] 7.81 µM | [19] 61.8 µM | [16] 55 µM | [17] 53.4 µM | [18] 46.5 µM
inactive: [1] | [2] | [4] | [5] | [6] | [13] | [15]

CC(=O)OCCC(C)C
not listed: [12] | [20]
inactive: all other assays above
